How the values were obtained:
Experiment in all cases: log2 ratio of Biotin-Ahx-Ub-VS probe labelling (fragment/DMSO); higher = less target engagement (more negative = stronger competition), active = hit call of the paper (q ≤ 0.05, log2 ratio ≤ -1)
Conditions in all cases: compound concentration: 200 uM; treatment time: 3 h
USP42 = target: T1, USP42 (UniProt Q9H9J4)
T1 sequence (whole entry): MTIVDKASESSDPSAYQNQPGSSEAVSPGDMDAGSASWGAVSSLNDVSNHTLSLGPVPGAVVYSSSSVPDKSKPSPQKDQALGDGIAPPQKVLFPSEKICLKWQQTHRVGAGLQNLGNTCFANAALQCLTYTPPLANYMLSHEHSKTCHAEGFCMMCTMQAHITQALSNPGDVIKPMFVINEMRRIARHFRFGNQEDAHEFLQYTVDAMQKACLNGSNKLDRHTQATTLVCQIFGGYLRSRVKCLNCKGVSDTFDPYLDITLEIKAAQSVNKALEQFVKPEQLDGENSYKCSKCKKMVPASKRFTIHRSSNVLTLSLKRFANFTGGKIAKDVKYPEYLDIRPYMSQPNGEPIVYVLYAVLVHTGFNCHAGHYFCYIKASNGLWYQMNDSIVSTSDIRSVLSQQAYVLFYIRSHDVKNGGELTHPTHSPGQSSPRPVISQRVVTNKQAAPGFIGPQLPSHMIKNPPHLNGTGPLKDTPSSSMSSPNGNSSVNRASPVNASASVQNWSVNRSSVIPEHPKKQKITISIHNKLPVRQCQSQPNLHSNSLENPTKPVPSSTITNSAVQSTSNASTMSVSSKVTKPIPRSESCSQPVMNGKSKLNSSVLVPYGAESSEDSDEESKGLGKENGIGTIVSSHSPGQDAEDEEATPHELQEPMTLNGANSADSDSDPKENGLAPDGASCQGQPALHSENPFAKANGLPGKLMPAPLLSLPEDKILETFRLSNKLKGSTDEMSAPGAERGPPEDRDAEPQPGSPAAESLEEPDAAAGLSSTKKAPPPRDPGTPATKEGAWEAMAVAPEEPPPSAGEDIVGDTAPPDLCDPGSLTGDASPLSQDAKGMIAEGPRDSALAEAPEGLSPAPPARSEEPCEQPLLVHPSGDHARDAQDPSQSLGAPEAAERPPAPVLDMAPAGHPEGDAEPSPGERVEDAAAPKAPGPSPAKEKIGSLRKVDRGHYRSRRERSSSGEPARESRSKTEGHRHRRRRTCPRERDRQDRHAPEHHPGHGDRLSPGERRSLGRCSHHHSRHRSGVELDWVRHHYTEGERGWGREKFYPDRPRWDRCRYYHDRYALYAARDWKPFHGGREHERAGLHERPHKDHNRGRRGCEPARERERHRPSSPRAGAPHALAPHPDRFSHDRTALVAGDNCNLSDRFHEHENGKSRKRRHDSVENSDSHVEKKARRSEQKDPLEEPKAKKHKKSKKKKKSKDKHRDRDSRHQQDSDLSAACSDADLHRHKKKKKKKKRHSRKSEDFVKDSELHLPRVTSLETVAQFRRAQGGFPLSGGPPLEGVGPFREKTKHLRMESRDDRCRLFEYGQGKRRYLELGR
Outline: (§1)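 Labelled DUBs were enriched with NeutrAvidin, digested with LysC and trypsin, and run by diaPASEF LC-MS/MS. The labelling used Biotin-Ahx-Ub-VS at 0.5 µM final for 1 h on HEK293T lysate (495 µg per sample) previously treated in triplicate with fragment at 200 µM or vehicle for 3 h. Values are average log2 fragment/vehicle ratios by unpaired t-test on global-median-normalised Spectronaut quantities of proteins with ≥2 unique peptides.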

USP46 = USP46 (UniProt P62068)
Outline: as §1

USP47 = target: T2, USP47 (UniProt Q96K76)
T2 sequence (whole entry): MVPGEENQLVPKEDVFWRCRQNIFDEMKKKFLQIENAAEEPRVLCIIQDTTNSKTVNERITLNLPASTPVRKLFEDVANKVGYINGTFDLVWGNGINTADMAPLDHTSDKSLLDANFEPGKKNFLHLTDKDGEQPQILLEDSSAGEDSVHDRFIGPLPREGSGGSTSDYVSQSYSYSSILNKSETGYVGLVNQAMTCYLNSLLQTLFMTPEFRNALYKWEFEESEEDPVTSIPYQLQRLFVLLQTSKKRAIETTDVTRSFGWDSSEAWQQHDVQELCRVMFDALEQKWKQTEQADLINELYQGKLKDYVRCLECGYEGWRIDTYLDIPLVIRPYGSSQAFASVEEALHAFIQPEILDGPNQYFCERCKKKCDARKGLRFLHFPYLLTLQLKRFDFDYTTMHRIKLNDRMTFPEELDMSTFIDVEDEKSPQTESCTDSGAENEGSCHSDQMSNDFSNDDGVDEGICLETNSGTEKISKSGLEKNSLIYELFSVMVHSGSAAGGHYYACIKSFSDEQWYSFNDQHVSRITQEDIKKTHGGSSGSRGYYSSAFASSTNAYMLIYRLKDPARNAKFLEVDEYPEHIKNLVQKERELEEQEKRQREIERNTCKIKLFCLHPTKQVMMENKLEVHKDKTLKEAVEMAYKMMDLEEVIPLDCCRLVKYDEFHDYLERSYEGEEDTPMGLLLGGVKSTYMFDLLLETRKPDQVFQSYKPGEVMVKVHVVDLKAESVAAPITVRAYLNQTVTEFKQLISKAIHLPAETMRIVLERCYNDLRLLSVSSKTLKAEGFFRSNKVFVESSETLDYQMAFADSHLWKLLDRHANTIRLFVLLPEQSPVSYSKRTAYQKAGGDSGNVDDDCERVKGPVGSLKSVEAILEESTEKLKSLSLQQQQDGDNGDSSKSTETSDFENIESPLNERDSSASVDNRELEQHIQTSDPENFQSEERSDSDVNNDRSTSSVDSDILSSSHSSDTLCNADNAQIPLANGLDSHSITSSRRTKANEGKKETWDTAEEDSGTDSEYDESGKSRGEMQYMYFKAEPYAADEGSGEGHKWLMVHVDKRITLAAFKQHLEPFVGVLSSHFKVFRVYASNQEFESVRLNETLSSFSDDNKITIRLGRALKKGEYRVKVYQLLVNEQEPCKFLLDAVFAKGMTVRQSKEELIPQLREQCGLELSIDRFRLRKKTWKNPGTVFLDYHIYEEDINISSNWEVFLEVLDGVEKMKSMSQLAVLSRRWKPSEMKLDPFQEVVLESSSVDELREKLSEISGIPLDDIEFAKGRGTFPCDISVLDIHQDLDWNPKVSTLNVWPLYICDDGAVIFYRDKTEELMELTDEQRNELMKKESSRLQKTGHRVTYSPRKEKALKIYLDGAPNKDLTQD
Outline: as §1

USP48 = target: T3, USP48 (UniProt Q86UV5)
T3 sequence (whole entry): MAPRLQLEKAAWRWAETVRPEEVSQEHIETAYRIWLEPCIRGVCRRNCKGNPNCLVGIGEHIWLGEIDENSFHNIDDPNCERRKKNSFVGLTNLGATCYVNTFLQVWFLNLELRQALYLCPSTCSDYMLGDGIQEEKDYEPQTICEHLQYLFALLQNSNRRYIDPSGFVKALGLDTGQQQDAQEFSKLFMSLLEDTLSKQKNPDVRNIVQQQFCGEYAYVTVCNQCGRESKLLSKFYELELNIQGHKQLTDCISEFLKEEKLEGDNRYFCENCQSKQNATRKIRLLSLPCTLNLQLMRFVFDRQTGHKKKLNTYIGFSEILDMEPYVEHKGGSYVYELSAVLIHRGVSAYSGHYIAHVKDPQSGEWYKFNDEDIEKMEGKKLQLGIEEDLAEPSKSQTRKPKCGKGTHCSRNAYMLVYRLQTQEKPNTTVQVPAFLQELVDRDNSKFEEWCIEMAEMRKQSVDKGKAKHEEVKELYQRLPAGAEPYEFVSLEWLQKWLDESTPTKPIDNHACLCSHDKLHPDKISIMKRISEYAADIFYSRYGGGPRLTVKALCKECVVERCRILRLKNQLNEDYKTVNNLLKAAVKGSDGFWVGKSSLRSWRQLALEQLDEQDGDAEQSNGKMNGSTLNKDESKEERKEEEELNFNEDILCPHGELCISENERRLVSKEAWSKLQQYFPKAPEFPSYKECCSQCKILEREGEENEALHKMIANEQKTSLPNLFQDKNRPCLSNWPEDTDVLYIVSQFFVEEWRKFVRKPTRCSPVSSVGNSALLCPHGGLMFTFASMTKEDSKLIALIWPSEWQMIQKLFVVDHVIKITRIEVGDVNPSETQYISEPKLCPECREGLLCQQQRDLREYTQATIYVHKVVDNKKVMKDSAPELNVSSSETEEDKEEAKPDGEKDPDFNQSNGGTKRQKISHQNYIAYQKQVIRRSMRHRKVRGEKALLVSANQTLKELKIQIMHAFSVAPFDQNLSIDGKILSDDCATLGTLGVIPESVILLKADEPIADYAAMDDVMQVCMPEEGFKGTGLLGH
Outline: as §1

USP5 = target: T4, USP5 (UniProt P45974)
T4 sequence (whole entry): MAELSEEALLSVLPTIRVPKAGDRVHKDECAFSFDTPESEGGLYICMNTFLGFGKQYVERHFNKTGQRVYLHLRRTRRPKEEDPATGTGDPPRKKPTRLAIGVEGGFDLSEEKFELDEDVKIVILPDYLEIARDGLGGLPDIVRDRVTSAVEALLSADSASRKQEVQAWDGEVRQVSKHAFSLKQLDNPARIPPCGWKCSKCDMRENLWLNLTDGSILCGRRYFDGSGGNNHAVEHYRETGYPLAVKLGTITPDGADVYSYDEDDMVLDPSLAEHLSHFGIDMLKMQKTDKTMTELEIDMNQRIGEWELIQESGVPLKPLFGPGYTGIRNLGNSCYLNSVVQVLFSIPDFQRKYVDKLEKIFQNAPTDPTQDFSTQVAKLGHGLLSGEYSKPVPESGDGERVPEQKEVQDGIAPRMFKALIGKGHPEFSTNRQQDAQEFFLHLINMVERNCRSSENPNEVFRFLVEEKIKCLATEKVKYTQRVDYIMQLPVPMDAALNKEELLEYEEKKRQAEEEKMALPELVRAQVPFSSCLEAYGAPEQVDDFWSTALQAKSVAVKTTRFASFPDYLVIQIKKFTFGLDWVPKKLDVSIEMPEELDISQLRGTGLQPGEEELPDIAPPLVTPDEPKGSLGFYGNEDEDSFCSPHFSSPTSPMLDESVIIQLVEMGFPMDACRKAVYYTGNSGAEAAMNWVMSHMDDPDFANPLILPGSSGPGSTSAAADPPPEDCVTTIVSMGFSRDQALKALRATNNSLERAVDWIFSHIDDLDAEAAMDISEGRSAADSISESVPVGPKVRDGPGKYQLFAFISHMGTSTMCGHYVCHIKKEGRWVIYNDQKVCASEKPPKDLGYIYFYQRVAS
Outline: as §1

USP54 = USP54 (UniProt Q70EL1)
Outline: as §1

USP7 = USP7 (UniProt Q93009)
Outline: as §1

USP8 = target: T5, USP8 (UniProt P40818)
T5 sequence (whole entry): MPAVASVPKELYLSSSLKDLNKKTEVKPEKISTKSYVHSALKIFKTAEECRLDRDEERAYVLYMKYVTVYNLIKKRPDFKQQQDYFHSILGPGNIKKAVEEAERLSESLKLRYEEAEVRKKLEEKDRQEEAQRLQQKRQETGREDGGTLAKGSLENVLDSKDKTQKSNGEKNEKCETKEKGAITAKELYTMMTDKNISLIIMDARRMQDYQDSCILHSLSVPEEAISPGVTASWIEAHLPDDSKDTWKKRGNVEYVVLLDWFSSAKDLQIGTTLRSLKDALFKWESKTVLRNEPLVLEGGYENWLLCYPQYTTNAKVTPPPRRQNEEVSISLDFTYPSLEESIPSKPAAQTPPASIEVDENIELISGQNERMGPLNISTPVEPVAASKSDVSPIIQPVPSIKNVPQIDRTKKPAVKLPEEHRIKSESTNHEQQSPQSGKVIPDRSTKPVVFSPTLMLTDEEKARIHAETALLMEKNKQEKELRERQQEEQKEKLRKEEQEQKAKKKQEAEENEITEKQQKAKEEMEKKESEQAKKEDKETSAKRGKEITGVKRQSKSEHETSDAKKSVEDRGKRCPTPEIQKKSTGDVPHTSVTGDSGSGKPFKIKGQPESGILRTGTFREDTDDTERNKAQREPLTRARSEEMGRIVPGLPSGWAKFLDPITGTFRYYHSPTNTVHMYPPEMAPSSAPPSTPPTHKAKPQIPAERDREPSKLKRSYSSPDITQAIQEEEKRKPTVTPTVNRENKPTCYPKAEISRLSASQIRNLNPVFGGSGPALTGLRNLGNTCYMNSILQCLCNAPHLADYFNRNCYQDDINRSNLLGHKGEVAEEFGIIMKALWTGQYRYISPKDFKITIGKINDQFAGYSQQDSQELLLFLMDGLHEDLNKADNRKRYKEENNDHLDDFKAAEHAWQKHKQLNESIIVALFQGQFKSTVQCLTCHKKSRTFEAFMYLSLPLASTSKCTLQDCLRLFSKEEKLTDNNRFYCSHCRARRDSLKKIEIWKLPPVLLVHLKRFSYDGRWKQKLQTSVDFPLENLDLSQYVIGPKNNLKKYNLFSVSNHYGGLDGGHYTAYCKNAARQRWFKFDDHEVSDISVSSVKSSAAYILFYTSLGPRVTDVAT
Outline: as §1

USP9X = USP9X (UniProt Q93008)
Outline: as §1

UniProt O00487 = target: UniProt O00487
Outline: as §1

Measured: log2 ratio of Biotin-Ahx-Ub-VS probe labelling

Sequence of UniProt O00487 (O00487 whole entry): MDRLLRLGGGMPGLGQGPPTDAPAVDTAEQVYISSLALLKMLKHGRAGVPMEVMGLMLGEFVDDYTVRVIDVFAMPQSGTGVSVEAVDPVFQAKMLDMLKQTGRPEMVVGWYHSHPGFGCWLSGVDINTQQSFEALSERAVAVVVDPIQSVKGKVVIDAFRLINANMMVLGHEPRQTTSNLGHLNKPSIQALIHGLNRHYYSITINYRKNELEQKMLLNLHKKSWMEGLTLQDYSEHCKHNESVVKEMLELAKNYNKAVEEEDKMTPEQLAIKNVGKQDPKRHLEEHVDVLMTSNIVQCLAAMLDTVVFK
Sequence of USP46 (P62068 whole entry): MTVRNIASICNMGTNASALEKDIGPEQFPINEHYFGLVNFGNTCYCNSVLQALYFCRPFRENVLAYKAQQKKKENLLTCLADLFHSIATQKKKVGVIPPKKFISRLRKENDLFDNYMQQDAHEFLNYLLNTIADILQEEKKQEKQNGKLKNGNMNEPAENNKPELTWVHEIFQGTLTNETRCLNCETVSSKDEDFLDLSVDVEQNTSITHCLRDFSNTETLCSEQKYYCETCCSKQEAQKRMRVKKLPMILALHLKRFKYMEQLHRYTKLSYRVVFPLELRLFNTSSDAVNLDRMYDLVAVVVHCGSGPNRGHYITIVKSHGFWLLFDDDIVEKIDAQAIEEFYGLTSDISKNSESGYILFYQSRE
Sequence of USP7 (Q93009 whole entry, looked up): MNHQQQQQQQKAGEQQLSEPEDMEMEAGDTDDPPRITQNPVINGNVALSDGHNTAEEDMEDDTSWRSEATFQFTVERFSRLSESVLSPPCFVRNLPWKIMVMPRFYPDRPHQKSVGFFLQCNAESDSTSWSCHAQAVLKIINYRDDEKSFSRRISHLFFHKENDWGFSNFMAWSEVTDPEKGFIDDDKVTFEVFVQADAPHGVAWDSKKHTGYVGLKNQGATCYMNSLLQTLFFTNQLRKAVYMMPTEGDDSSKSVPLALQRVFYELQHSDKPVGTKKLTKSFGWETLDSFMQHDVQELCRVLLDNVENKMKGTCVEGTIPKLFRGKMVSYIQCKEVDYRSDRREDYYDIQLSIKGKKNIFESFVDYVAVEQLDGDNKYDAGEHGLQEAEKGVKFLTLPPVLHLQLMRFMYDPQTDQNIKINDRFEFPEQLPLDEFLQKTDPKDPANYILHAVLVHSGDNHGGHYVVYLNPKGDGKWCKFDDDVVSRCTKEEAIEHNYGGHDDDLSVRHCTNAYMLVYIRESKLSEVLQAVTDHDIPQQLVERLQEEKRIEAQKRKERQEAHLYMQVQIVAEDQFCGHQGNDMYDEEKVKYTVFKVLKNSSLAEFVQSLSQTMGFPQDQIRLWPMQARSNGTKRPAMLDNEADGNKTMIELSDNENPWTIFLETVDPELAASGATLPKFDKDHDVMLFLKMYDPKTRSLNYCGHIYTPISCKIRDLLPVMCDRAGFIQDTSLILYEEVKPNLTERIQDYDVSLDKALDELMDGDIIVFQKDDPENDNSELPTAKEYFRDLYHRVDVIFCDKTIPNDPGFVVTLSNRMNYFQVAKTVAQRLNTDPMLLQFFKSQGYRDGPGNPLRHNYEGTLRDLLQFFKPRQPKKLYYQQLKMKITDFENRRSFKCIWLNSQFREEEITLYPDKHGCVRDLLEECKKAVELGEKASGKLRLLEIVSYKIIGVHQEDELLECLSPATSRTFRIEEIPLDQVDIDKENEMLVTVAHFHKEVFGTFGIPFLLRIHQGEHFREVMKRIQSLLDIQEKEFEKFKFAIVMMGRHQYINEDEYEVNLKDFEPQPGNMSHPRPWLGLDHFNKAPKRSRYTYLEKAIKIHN
Sequence of USP9X (Q93008 whole entry): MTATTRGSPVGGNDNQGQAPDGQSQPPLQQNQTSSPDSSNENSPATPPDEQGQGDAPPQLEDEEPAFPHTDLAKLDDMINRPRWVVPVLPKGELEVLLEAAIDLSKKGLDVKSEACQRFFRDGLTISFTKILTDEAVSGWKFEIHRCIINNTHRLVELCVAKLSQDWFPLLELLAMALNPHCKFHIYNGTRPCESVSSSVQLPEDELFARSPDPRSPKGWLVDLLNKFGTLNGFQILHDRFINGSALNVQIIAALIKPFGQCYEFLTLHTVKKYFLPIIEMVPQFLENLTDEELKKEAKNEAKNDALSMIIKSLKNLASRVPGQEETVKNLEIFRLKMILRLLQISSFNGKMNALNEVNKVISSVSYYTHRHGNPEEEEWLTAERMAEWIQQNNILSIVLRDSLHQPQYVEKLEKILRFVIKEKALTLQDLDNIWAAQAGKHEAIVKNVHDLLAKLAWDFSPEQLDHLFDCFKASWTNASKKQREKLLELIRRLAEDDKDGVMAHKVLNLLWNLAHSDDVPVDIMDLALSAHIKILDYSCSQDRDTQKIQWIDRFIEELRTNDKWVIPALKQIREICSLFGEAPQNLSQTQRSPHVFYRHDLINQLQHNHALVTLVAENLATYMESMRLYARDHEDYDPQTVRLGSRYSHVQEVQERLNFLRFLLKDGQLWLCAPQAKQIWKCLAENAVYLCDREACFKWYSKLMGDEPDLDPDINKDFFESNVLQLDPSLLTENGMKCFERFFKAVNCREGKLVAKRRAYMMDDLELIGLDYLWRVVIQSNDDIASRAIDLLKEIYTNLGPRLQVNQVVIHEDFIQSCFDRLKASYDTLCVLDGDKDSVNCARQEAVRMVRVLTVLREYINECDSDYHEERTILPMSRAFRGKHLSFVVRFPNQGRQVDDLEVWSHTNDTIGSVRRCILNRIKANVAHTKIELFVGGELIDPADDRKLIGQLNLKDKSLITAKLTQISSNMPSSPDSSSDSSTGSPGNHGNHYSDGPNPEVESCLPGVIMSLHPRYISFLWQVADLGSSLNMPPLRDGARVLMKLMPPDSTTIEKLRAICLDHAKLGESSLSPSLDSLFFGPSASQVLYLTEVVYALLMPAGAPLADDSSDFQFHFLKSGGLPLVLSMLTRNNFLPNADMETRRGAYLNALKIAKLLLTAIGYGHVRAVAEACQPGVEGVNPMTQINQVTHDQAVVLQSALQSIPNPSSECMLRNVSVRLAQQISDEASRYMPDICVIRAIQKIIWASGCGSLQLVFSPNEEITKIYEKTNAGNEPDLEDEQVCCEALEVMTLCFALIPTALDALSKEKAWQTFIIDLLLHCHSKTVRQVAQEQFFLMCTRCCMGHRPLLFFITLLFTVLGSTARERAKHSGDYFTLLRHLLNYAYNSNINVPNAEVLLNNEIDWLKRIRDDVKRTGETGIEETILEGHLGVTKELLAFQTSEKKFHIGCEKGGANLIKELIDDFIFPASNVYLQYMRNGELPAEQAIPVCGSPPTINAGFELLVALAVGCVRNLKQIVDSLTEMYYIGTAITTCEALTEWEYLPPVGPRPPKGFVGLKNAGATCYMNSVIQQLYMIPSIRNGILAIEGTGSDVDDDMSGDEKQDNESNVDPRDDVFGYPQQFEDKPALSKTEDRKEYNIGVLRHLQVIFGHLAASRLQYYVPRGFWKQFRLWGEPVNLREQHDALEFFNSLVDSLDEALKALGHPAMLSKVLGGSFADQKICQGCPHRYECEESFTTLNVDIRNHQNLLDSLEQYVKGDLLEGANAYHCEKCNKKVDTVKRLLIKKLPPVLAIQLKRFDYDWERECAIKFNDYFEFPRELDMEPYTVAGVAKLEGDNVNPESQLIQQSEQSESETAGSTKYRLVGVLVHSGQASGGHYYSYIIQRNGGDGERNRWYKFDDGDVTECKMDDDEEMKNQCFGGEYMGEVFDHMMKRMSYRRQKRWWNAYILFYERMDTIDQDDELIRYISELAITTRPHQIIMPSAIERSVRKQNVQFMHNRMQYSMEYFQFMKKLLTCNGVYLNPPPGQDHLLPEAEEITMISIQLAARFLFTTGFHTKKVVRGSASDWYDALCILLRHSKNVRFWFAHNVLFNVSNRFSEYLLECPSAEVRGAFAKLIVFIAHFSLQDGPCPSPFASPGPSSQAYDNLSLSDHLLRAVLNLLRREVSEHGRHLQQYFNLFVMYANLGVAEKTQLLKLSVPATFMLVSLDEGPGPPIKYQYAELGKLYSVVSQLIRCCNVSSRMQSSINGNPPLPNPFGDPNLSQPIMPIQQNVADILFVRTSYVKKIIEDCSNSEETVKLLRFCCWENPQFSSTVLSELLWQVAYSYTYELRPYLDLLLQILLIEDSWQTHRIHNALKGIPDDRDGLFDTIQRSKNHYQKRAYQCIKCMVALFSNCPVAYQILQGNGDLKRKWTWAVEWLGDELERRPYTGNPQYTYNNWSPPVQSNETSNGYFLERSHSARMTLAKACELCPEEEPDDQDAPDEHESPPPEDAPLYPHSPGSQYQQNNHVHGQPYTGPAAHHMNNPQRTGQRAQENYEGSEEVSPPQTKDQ

CC(NC(=O)CCl)c1cnn(C2CC2)c1 (stereo not given)
inactive: USP42 0.309 | USP46 -0.113 | USP47 -0.514 | USP48 0.0173 | USP5 -0.392 | USP54 0.76 | USP7 -0.323 | USP8 -0.373 | USP9X -0.227 | UniProt O00487 -0.0263

Reference: the supplement of paper PMC11732987, “Enantioselective OTUD7B fragment discovery through chemoproteomics screening and high-throughput optimisation” (Communications Chemistry, 2025)
